# From PubChem
# Most compounds without a hit are left out; they make up all but 14% or so of the library.
# Lassa entry inh = inhibitors of Lassa virus binding or cell entry | Lassa virus pseudotype entry inhibition, cell reporter | Potency, µM (doses to about 37.9 µM), for the others: at the top dose activity change, negative = inhibition, usual class: inhibitors | 300,000 tested, 1.2% active | AID 540256; calls by dose curve; tested in HEK293 cells; note: potency is the fitted concentration of half-maximal effect; nearly all actives have a fitted effect of over 50% in size
# Pf growth 48h = P. falciparum growth inhibition at 48 hours (one generation); P. falciparum luciferase growth in erythrocytes, 48 h; Potency, µM (highest dose often 28.7 µM), for the others: at the highest dose activity change, negative = inhibition, usual class: inhibitors; 310,000 tested, 5.9% active; AID 504832; note: potency is the fitted concentration of half-maximal effect
#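 Read-out is firefly luciferase luminescence from an integrated reporter in P. falciparum, so falling signal marks reduced parasite growth. Infected erythrocytes were at 2% hematocrit and 0.1% parasitemia (final) in Albumax-supplemented RPMI 1640.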
# Marburg entry inh = Marburg virus entry inhibition | Marburg virus pseudotyped entry inhibition, cell reporter | Potency, µM (series often up to 37.8 µM), inactives show top-dose activity change, negative = inhibition, hits mostly inhibitors | 300,000 tested, 1.8% active | AID 540276; calls by dose curve; tested in HEK293 cells; note: potency is the fitted concentration of half-maximal effect
# HCMV antiviral = human cytomegalovirus inhibition | 410,000 tested, 4.5% active | HFF cells, HCMV-luciferase reporter, 72 h; hits give low values | activity change, negative = inhibition, % at 57.5 µM; in the data active = activity change below about -60%; inconclusive = no clear call, values can overlap the other calls; inactive = above about -39%
#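 After 16 h attachment at 37C, HFF cells received test compound and HCMV-luciferase (1 PFU/cell); reporter luminescence read 72 h later, data normalized against buffer-only and known inhibitor Salinomycin.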
# Pf growth 96h = P. falciparum growth inhibition at 96 hour, primary screen for plastid delayed-death inhibitors; P. falciparum luciferase reporter growth, 96 h; AID 504834; 320,000 tested, 6.9% active; Potency, µM (titrated, usually from 28.7 µM), inactives show at the top dose activity change, negative = inhibition, most hits filed as inhibitors; note: potency is the fitted concentration of half-maximal effect
#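 Infected RBCs, 2% Hct / 0.05% parasitemia final; luciferase-reporter P. falciparum; cpd 96 h, 37 C, 5% CO2; luciferase detection reagent; luminescence.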
# HCV inh = inhibitors of hepatitis C virus infection. Huh7.5.1 HCVcc-Cre infection, luciferase reporter, 44 h. AID 651820. Potency, µM (series often up to 41.8 µM), inactives show at the top dose activity change, negative = inhibition, most hits filed as inhibitors. 340,000 tested, 3.4% active; note: potency is the fitted concentration of half-maximal effect
#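 Infectious HCVcc-Cre (~0.5 moi) was added to cells just after compound, with cells seeded 4 h earlier at 1,000 per well. Luciferase activity after 44 h culture reported infection; substrate was incubated 15 min at room temperature before reading.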
# Active calls of the source: *; i = inactive; ? = inconclusive; . = no result given; [ ] = another dose, or the depositor's remark. Unless noted, calls come from the whole dose curve; as a rule, active = well fitted inhibition curve with a large enough effect; inconclusive = small, poorly fitted or top-dose-only effect, or another doubt; inactive = no such curve, though single readings can be large or run the other way. % is set by controls: 0 for no effect and ±100 for the full control effect.
SMILES,Lassa entry inh,Pf growth 48h,Marburg entry inh,HCMV antiviral,Pf growth 96h,HCV inh
CCOC(=O)C1=C(C)NC(C)=C(C(=O)OCC)C1c1ccc(OC)c(OC)c1,.,.,.,85,.,.
NC(=O)CSc1nc2ccc(NC(=O)COc3ccccc3)cc2s1,-2%[46.1 µM],.,18%[46.1 µM],26,.,.
Cc1nn2c(N3CCN(C4CCCC4)CC3)cc(C(C)(C)C)nc2c1-c1ccccc1,-2%,10%,8%,-1,.,-13%
CC(=O)n1nc(-c2cccc(C)c2)nc1SCC(=O)Nc1ccccc1,?,35%,-2%,-89*,32%,6%
Cc1ccc(C)c(-n2cc(CNCCCn3cccn3)c(-c3ccccc3)n2)c1,?,?,10µM*,-65*,-27%,?
COc1ccc(-n2c(C)c(C)c3c(N)ncnc32)cc1,6%[46.1 µM],13%,-1%[46.1 µM],-77*,-16%,5%
COc1ccc(NC(=O)Cc2ccsc2)cc1S(=O)(=O)N1CCCCC1,?,?,-25%,-8,?,?
Cc1cc(C)n(-c2nc3ccccc3nc2N2CCN(S(=O)(=O)c3cccc(C#N)c3)CC2)n1,-36%,4.1µM*,?,15,21%,?
COc1cc(OC)c(OC)cc1CN1CCN(Cc2ccc(C(F)(F)F)cc2)CC1,.,?,.,15,20%,11µM*
CCCN(CCC)CCN1C(=O)C2C(C(=O)Nc3cccc(SC)c3)C3C=CC2(O3)C1C(=O)NC1CCCCC1 (stereo not drawn),11%[46.1 µM],3.7µM*,?,-29,-28%,-27%
O=C(NC1CCCCC1)c1cc(S(=O)(=O)N2CCCCC2)ccc1N1CCOCC1,.,?,.,10,?,8%
CC1(C)CC(=O)C2=C(C1)N1C(=C(C#N)C2c2ccccc2Cl)N=C(N)c2ccccc21 (stereo not drawn),-25%,13µM*,?,7,60%,?
COC(=O)CCC/C=C1/SCC(NC(=O)c2ccccc2)C1=O (stereo not drawn),1%,.,?,-22,9.3µM*,11%
O=C(N/N=C\c1cc(Cl)ccc1O)c1ccc(S(=O)(=O)N2CCCCC2)cc1,?,2.6µM*,?,-103*,2.9µM*,3.5µM*
COc1ccc(CN(C)C(=O)c2ccc3c(=O)n4c(nc3c2)CCC4)cc1,.,-2%,.,-34,?,5%
O=c1c2cccnc2[nH]c(=S)n1CCCN1CCN(c2ccc(F)cc2)CC1,5.8µM*,8%,4.6µM*,-24,.,-5%
COc1ccccc1NC(=O)c1oc2ccccc2c1NC(=O)C1CC1,.,12µM*,.,?,15µM*,-27%
COc1cc(OC)cc(C(=O)NCC(=O)N2CCN(S(=O)(=O)c3ccccc3F)CC2)c1,.,.,.,9,.,21%
CC(=O)c1c(N2CCCCC2)nc(=S)n(-c2ccccc2)c1C,8%,7%,-20%,?,.,0%
O=C(O)c1cc(N/N=C/c2ccc3c(c2)OCO3)ccc1Cl,?,i,2.5µM*,98,439%,5%
Cc1cccc(N(CC(=O)Nc2ccc(Br)cc2)S(C)(=O)=O)c1C,?,.,.,2,.,.
COc1ccc(N(C(=O)CCl)C(C(=O)NCCc2ccccc2)c2cccs2)cc1 (stereo not drawn),?,15µM*,?,-100*,103%,5.6µM*
COc1cc(Cl)c(C)cc1NC(C)C(=O)Nc1cc(C(F)(F)F)ccc1N1CCOCC1 (stereo not drawn),3%,0.15µM*,?,-20,0.066µM*,6%
Cc1ccc(C)c(NC(=S)N=Nc2c(O)n(C)c3ccc(S(=O)(=O)N4CCOCC4)cc23)c1,?,6.6µM*,?,?,-9%,?
O=C(Nc1cccc(-c2nc3ncccc3o2)c1)c1sc2ccccc2c1Cl,?,28%,?,6,0%,?
N#C/C(=C\c1c(F)cccc1Cl)S(=O)(=O)c1ccccn1,2%,-1%,-4%,2,11%,16%
O=C(Nc1cc(S(=O)(=O)Nc2ccc(Cl)cc2)ccc1O)c1ccc(S(=O)(=O)N2CCCCCC2)cc1,?,-24%,?,21,0%,?
